From PubChem BioAssay
SMN2 splice enh – qHTS Assay for Enhancers of SMN2 Splice Variant Expression | HEK293 SMN2-luciferase splicing reporter, luminescence, 30-36 h | Potency, µM (doses to about 46.1 µM), without a hit: at the highest dose activity change, positive = activation, usual class: activators | 210,000 compounds, 2.8% hits | AID 1458, 2008; also: % of control where 0% means no effect; nearly all actives have a fitted effect of over 55% in size
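HEK293 cells carry an SMN2 minigene-luciferase reporter in which exon 7 inclusion puts luciferase in frame. Cells were seeded at 2000 cells/well, attached for 10-12 hours, then exposed to compounds for 30-36 hours at 37C before ONE-Glo luminescence.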
ELG1 genotoxic – qHTS screen for small molecules that induce genotoxicity in human embryonic kidney (HEK293T) cells expressing luciferase-tagged ELG1; HEK293T ELG1-luciferase reporter, luminescence, 16 h; Potency, µM (top dose mostly 46 µM), without a hit: at the top dose activity change, positive = activation, hits mostly activators; 330,000 compounds, 1.3% hits; AID 504466, 2011; also: % of control where 0% means no effect; nearly all actives have a fitted effect of over 60% in size
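Reporter readout depends on ELG1 protein level, which increases with genetic stress. After 16 hr compound exposure at 37 °C, luciferase activity was quantified using ONE-Glo.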
ELG1 repair inh – qHTS screen for small molecules that inhibit ELG1-dependent DNA repair in human embryonic kidney (HEK293T) cells expressing luciferase-tagged ELG1. HEK293T ELG1-luciferase reporter, luminescence, 16 h; DNA damage induced by 5-fluorouridine. 330,000 compounds, 2.3% hits. Potency, µM (titrated, usually from 46.1 µM), without a hit: top-dose activity change, negative = inhibition, most hits filed as inhibitors. AID 504467, 2011; also: % is scaled to controls: 0 for no effect and ±100 for the full control effect; nearly all actives have a fitted effect of over 55% in size
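5-Fluorouridine DNA damage + compound/DMSO, 2,000 cells/well, 16 h, 37 °C/5% CO2. ONE-Glo, 30 min RT, luminescence. Readout = decrease in reporter signal.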
Rab9 promoter act – qHTS Assay for Rab9 Promoter Activators. Huh7 Rab9 promoter-luciferase reporter, luminescence, 24 h. Potency, µM (titrated, usually from 9.22 µM), without a hit: at the highest dose activation, negative = inhibition, actives largely listed as activators. 320,000 compounds, 2.8% hits. AID 485297, 2010; also: % of control where 0% means no effect; nearly all actives have a fitted effect of over 60% in size
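Measured in stably transfected Huh7 cells bearing a Rab9 promoter–luciferase construct: 24 h compound treatment at 37 °C, followed by luminescence detection.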
FLuc modulator – qHTS profiling assay for firefly luciferase inhibitor/activator using purifed enzyme and Km concentrations of substrates (counterscreen for miR-21 project) | purified FLuc, Km substrates, luminescence inhibition | Potency, µM (series often up to 57.5 µM), without a hit: at the highest dose activity change, negative = inhibition, hits mostly inhibitors | 360,000 compounds, 6.9% hits | AID 588342, 2011;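 also: plate controls were vehicle for no effect and reference inhibitor for full effect; nearly all actives have a fitted effect of over 55% in size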
Target sequence (P08659 whole entry, looked up): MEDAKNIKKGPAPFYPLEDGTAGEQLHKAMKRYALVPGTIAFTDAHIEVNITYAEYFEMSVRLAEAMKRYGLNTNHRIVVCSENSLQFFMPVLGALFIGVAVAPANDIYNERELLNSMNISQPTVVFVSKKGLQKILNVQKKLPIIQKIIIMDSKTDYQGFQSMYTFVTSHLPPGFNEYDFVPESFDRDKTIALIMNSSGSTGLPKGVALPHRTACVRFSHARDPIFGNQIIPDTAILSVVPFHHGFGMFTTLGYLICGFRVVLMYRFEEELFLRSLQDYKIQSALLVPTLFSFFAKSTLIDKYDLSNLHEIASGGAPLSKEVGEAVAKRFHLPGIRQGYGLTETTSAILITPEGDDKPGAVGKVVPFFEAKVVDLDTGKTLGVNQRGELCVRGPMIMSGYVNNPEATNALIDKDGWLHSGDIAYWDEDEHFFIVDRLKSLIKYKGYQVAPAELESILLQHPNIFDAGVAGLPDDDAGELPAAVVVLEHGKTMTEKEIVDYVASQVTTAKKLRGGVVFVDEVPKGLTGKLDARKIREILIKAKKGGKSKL
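Biochemical qHTS of compounds, final roughly 60 µM downward over six points, against 10 nM purified firefly luciferase using Km concentrations of substrates (10 uM D-luciferin, 10 uM ATP) in Tris acetate pH 7.5 buffer; luminescence output.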
NPC1 promoter act – qHTS Assay for NPC1 Promoter Activators; AID 485313, 2010; Huh7 NPC1 promoter luciferase reporter, 24 h; Potency, µM (doses to about 9.22 µM), without a hit: top-dose activation, hits mostly activators; 320,000 compounds, 2.4% hits; also: % of control where 0% means no effect; nearly all actives have a fitted effect of over 60% in size
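Quantitative HTS used a cell-based reporter: Huh7 cells stably bearing the NPC1 promoter upstream of luciferase were treated with compounds for 24 h, and promoter activation was read as luminescence.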
* marks the source's active call; other numbers are inactive results; ? = inconclusive; / = no result shown. Most compounds without a hit are left out; they make up all but 9.2% or so of the library. Calls follow the shape of the dose curve; as a rule, active = well fitted curve in the direction sought with a large enough effect; inconclusive = small, poorly fitted or top-dose-only effect, or another doubt; inactive = no such curve, though single readings can be large; an effect the other way counts as inactive or inconclusive. Potency is read from the fitted curve at half-maximal effect.

SMILES	SMN2 splice enh	ELG1 genotoxic	ELG1 repair inh	Rab9 promoter act	FLuc modulator	NPC1 promoter act
CCC(CC)C(=O)N1CCc2cc(OC)c(OC)cc2C1COc1ccc(C(=O)OC)cc1 (stereo unspecified)	/	/	/	/	-3%	/
COc1cc(C(C(=O)NC2CCCCC2)N(C(=O)c2cnccn2)c2ccccc2)cc(OC)c1OC (stereo unspecified)	/	-2%	-1%	-5%	1%	0%
CN1C(C(=O)NCc2ccc(OC(F)(F)F)cc2)CC2Cn3c(nc4cc(Cl)c(Cl)cc43)C21 (stereo unspecified)	/	-6%	?	-8%	-1%	-2%
Cc1cc(C)n(-c2ncccc2[N+](=O)[O-])n1	/	0%	5%	-5%	1%	0%
CCc1ccc2c(c1)C(=O)c1ccccc1C2=O	16µM*	?	?	?	6µM*	?
CC(=O)c1cc(OC(=O)N2CCOCC2)ccc1OC(=O)N1CCOCC1	5%	0%	16%	0%	0%	1%
S=C(N/N=C/c1ccc(Cl)cc1)N1CCOCC1	29%	?	?	29%	?	29%
CC(C)Cn1c(N)c(C(=O)COC(=O)c2cccc(Cl)c2)c(=O)n(C)c1=O	-26%	-8%	21µM*	0%	4%	0%
Cc1csc(NC(=O)C2CCCO2)n1 (stereo unspecified)	?	1%	?	-2%	1%	-1%
O=c1c(-c2cnn(-c3ccccc3)c2)coc2cc(O)ccc12	/	?	?	1.8µM*	5.4µM*	2.8µM*
CN(CC(=O)Nc1ccc(Cl)c(C(F)(F)F)c1)C(=O)CCCc1nc2ccccc2c(=O)[nH]1	/	-7%	11µM*	-13%	0%	-8%
COCCn1c(C)cc(C(=O)COC(=O)c2cncc(Br)c2)c1C	-6%	?	?	?	7.6µM*	?
Cc1[nH]c2ccccc2c1/C=N/NC(=O)c1cccc(F)c1	/	3%	11%	15%	?	7%
CC(=O)c1cnc2cc(-c3cccc(Br)c3)nn2c1C	11µM*	14%	?	2µM*	?	2.8µM*
Cc1oc2cc(O)ccc2c(=O)c1-c1cnn(-c2ccccc2)c1	-9%	-1%	17%	-2%	?	-2%
c1cncc(Nc2nc(-c3cccs3)cs2)c1	11µM*	9.2µM*	?	3.2µM*	19µM*	?
CN(CC1COc2ccccc2O1)C(=O)CSc1ncnc2sccc12 (stereo unspecified)	/	-1%	-12%	-8%	-17%	-1%
COc1ccc(C(=O)Nc2cccc(/C(C)=N\NC(=O)c3ccoc3C)c2)cc1OC	/	-11%	?	16%	17µM*	12%
N/C(=N\OC(=O)CC1CCCCC1)c1cccnc1	-5%	3%	?	-2%	13µM*	-3%
COc1cc(C(=S)N2CCCC2)ccc1OCc1ccc(C)cc1	/	21µM*	25%	?	?	?
CCc1ccccc1NC(=O)c1sc2nc(C)cc(C)c2c1N	/	2%	-5%	12%	?	-1%
Cc1cccc2c1-c1sc(C(=O)Nc3nccs3)cc1CO2	?	?	?	1.1µM*	2.4µM*	2.5µM*
Cc1ccc(/C(C#N)=C\c2ccc(N3CCOCC3)o2)cc1	13µM*	18µM*	?	3.2µM*	24µM*	4µM*
CC(=O)c1cc(C#N)c(SCc2ccccc2C#N)nc1C	13%	0%	-12%	3%	15µM*	0%
Cc1ccc(C(=O)Nc2ccc(N3CCN(S(C)(=O)=O)CC3)cc2)cc1C	/	-2%	-11%	1%	7%	0%
CCCCn1c(NC(=O)CC)c(C#N)c2nc3ccccc3nc21	-4%	-2%	0%	-4%	-1%	-2%
COc1cccc(C(=O)OCC(=O)N2CCc3ccccc32)c1OC	/	?	?	27%	11µM*	20%
